Data as given in the supplement of paper PMC10849652.
Targets with a hit are over-represented here; the source holds about 7,900 in all. About 0.6% of all pairs of compound and target were hits.

Columns and labels:
Test in all cases: log2 fold change, soluble protein after heating vs DMSO (PISA); higher = thermal stabilisation; K562 cells, 10 uM, 30 min; active = over 0.2 and 3.5 SD of the protein, either way, in both replicates (recomputed)
[1] = compound: CS(=O)(=O)c1ccc(-c2cnc(N)c(C(=O)Nc3ccccc3)n2)cc1
Method in brief: (§1)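 Soluble protein was quantified by TMTpro 16plex LC-MS/MS after channel sums were equalised. It was obtained as the supernatant after 21,000xg for 90 min from pooled aliquots of K562 cells (2×10^6 cells/mL, 10 μM compound, 30 min) heated for 3 min across 48°C-58°C and extracted in PBS with 0.5% NP-40 at 4°C. Thermal stability values are relative to control samples and come from duplicates. They are given as log2 fold changes.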

[2] = compound: C[C@@H](Oc1cc(-c2cnn(C3CCNCC3)c2)cnc1N)c1c(Cl)ccc(F)c1Cl [crizotinib]
Method in brief: as §1

[3] = compound: C[C@@H]1COCCN1C2=NC(=NC(=C2)C3(CC3)S(=O)(=O)C)C4=C5C=CNC5=CC=C4
Method in brief: as §1

[4] = compound: C[C@H](C1=CC=C(C=C1)C(=O)NC2=C3C=CNC3=NC=C2)N
Method in brief: as §1

[5] = compound: C[C@H](Nc1ncnc2nc[nH]c12)c1cc2cccc(Cl)c2c(=O)n1-c1ccccc1 [duvelisib]
Method in brief: as §1

[6] = compound: Cc1cc(Nc2cc(CN3CCOCC3)c3nc(C)c(Cc4ccc(Cl)cc4F)n3n2)n[nH]1 [gandotinib]
Method in brief: as §1

[7] = compound: Cc1cc(Nc2cc(N3CCN(C)CC3)nc(Sc3ccc(NC(=O)C4CC4)cc3)n2)n[nH]1 [tozasertib]
Method in brief: as §1

[8] = compound: Cc1cc(SCc2sc(-c3ccc(C(F)(F)F)cc3)nc2C)ccc1OCC(=O)O
Method in brief: as §1

[9] = compound: Cc1ccc(-n2nc(C(C)(C)C)cc2NC(=O)Nc2ccc(OCCN3CCOCC3)c3ccccc23)cc1 [doramapimod]
Method in brief: as §1

[10] = compound: Cc1ccc(C(=O)N(CCCN)[C@@H](c2nc3cc(Cl)ccc3c(=O)n2Cc2ccccc2)C(C)C)cc1 [ispinesib]
Method in brief: as §1

[11] = compound: Cc1ccc(NC(=O)c2ccc(CN3CC[C@H](N(C)C)C3)c(C(F)(F)F)c2)cc1Nc1nccc(-c2cncnc2)n1 [bafetinib]
Method in brief: as §1

[12] = compound: Cc1cccc(CC(=O)N2CCc3c2ccc(-c2cn(C)c4ncnc(N)c24)c3F)n1
Method in brief: as §1

[13] = compound: Cc1cn(-c2cc(NC(=O)c3ccc(C)c(Nc4nccc(-c5cccnc5)n4)c3)cc(C(F)(F)F)c2)cn1 [nilotinib]
Method in brief: as §1

[14] = compound: Cc1nc(Nc2n[nH]c3c2CN(C(=O)N[C@H](CN(C)C)c2ccccc2)C3(C)C)c2sccc2n1
Method in brief: as §1

[15] = compound: Cc1nc(Nc2ncc(C(=O)Nc3c(C)cccc3Cl)s2)cc(N2CCN(CCO)CC2)n1 [dasatinib]
Method in brief: as §1

[16] = compound: Cc1ncc(-c2ccnc(Nc3ccc(S(C)(=O)=O)cc3)n2)n1C(C)C
Method in brief: as §1

[17] = compound: Cn1cc(-c2ccc3c(c2)CCN3C(=O)Cc2cccc(C(F)(F)F)c2)c2c(N)ncnc21
Method in brief: as §1

[18] = compound: Cn1cc(-c2ccc3nnc(C(F)(F)c4ccc5ncccc5c4)n3n2)cn1
Method in brief: as §1

[19] = compound: Cn1cncc1[C@@](N)(c1ccc(Cl)cc1)c1ccc2c(c1)c(-c1cccc(Cl)c1)cc(=O)n2C [tipifarnib]
Method in brief: as §1

[20] = compound: FC(F)(F)c1ccc(/C=C/c2nc(COc3ccc(CCCCn4ccnn4)cc3)co2)cc1 [mubritinib]
Method in brief: as §1

Measured: log2 fold change

COX6B1 (UniProt P14854)
inactive: [1] -0.001 | [2] 0.184 | [3] 0.195 | [4] 0 | [5] 0.163 | [6] -0.027 | [7] 0.105 | [8] 0 | [9] -0.06 | [10] 0.226 | [11] -0.081 | [12] -0.023 | [13] -0.02 | [14] -0.01 | [15] 0.019 | [16] -0.027 | [17] 0.228 | [19] -0.044 | [20] 0.054
active: [18] 0.377

CHMP4B (UniProt Q9H444)
Chain of UniProt Q9H444 (Q9H444 whole entry, looked up): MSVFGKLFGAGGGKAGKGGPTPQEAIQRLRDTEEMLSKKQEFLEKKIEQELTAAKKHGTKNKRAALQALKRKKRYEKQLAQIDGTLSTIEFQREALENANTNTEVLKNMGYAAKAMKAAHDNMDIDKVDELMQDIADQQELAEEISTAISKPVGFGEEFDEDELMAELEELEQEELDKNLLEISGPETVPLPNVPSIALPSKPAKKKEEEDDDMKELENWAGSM
inactive: [1] -0.067 | [2] -0.036 | [3] -0.011 | [4] -0.022 | [5] -0.004 | [6] -0.075 | [7] -0.037 | [8] -0.014 | [9] 0.005 | [10] -0.008 | [11] -0.078 | [12] 0.061 | [13] -0.027 | [14] 0.007 | [15] 0.017 | [16] -0.023 | [17] 0.012 | [18] -0.013 | [19] 0.053 | [20] 0.051

C4A (UniProt P0C0L4)
Chain of UniProt P0C0L4 (P0C0L4 whole entry, looked up): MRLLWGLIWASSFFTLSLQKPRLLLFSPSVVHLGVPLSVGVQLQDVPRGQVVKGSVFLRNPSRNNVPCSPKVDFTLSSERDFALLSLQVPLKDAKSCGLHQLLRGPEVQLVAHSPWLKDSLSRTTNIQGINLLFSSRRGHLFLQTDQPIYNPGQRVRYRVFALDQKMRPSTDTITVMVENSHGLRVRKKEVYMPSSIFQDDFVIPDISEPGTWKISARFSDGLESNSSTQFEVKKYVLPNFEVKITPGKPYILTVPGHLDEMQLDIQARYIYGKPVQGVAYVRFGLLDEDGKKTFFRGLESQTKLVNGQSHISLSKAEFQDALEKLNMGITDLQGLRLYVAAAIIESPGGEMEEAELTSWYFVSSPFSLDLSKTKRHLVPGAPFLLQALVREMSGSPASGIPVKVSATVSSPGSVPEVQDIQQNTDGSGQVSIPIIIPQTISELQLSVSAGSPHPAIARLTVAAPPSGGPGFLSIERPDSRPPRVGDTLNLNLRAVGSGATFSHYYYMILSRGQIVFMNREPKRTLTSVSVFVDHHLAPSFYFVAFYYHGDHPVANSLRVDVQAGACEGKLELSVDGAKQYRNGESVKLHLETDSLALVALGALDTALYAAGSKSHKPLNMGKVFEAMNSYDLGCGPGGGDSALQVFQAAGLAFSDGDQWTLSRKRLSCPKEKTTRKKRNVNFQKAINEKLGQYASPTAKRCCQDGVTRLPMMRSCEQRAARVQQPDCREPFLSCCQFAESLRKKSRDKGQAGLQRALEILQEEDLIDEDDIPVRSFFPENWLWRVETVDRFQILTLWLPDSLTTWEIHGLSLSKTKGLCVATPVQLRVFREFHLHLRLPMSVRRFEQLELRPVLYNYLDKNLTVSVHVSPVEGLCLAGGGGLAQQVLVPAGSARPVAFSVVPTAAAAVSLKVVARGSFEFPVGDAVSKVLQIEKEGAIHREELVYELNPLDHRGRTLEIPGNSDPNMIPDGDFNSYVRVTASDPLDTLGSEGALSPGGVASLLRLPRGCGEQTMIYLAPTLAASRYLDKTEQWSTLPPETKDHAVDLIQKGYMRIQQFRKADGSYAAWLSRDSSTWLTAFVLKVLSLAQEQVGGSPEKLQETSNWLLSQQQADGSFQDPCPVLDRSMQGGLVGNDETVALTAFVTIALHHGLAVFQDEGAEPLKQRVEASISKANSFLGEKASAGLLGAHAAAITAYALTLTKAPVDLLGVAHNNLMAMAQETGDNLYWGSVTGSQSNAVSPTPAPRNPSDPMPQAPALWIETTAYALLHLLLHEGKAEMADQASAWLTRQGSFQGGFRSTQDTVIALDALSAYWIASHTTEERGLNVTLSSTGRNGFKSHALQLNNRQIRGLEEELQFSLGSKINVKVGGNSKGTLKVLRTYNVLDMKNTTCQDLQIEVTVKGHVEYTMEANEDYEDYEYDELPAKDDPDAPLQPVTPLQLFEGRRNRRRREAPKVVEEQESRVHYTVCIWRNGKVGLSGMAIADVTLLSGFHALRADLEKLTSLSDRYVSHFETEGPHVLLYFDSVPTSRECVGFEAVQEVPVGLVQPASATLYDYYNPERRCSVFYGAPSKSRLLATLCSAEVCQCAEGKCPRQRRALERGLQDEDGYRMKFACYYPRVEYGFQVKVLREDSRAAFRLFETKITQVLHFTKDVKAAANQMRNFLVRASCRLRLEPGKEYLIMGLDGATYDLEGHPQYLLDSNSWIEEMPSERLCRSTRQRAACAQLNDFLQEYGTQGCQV
inactive: [1] -0.096 | [2] 0.065 | [3] 0.088 | [4] 0.056 | [5] 0.026 | [6] -0.375 | [7] -0.056 | [8] 0.008 | [9] -0.153 | [10] -0.155 | [11] -0.316 | [12] -0.018 | [13] 0.027 | [14] 0.136 | [15] -0.044 | [16] 0.217 | [17] 0.163 | [18] 0.052 | [19] -0.087 | [20] -0.193

CHKA (UniProt P35790)
Chain of UniProt P35790 (P35790 whole entry, looked up): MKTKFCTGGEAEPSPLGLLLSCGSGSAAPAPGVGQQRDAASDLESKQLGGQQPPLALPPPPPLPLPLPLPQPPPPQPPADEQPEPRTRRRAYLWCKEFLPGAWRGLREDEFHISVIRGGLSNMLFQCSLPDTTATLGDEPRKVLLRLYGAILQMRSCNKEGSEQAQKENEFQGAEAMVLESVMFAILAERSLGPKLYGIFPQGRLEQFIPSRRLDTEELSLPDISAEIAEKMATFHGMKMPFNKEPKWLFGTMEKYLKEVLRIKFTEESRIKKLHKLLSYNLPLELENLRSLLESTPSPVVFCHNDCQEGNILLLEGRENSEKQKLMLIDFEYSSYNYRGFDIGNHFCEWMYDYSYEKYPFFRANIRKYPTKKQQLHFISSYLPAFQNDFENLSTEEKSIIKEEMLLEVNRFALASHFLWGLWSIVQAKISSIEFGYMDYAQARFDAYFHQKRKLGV
inactive: [1] -0.022 | [2] 0.075 | [3] -0.034 | [4] 0.046 | [5] -0.002 | [6] 0.009 | [7] -0.013 | [8] -0.012 | [9] -0.011 | [10] 0.048 | [11] 0.123 | [12] -0.023 | [13] 0.178 | [14] 0.149 | [15] 0.07 | [16] 0.088 | [17] -0.02 | [18] -0.081 | [19] -0.026 | [20] -0.024

CASP10 isoform 4 (UniProt Q92851)
Chain of UniProt Q92851 (Q92851 whole entry, looked up): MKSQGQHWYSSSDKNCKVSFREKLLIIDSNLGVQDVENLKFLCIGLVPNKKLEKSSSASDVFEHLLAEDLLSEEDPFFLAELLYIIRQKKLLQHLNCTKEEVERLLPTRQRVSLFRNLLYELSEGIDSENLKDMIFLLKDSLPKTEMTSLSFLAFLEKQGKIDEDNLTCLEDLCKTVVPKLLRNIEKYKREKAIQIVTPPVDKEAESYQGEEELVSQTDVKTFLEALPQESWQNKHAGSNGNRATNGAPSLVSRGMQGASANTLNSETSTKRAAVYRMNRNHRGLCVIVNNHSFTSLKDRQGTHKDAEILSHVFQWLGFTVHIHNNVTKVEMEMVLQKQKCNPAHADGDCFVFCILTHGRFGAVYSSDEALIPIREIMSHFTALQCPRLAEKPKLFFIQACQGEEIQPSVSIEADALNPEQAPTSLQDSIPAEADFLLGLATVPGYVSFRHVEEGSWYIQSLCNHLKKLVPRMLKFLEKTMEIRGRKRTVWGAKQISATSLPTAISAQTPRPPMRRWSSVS
inactive: [1] 0.006 | [2] -0.102 | [3] 0.015 | [4] -0.137 | [5] -0.08 | [6] -0.128 | [7] 0.177 | [8] 0.201 | [9] 0.028 | [10] -0.075 | [11] 0.001 | [12] -0.394 | [13] -0.087 | [14] -0.103 | [15] -0.301 | [16] 0.037 | [17] -0.044 | [18] 0.063 | [19] 0.119 | [20] 0.084

CFAP36 isoform 2 (UniProt Q96G28)
Chain of UniProt Q96G28 (Q96G28 whole entry, looked up): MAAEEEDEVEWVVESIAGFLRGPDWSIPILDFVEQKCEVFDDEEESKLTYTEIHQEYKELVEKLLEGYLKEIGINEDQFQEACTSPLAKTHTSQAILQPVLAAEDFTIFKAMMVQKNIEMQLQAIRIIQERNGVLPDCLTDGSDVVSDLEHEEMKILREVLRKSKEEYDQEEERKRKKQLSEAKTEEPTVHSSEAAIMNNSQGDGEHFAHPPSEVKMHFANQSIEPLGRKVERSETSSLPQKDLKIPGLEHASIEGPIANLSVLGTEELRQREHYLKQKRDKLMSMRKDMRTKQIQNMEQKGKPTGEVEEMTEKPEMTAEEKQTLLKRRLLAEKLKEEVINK
active: [4] -0.394 | [7] 0.587
inactive: [1] -0.013 | [2] -0.201 | [3] 0.078 | [5] 0.133 | [6] -0.048 | [8] -0.007 | [9] 0.096 | [10] -0.053 | [11] 0.022 | [12] -0.055 | [15] 0.014 | [17] -0.047 | [18] 0.128 | [19] 0.002 | [20] 0

COCH (UniProt O43405)
Chain of UniProt O43405 (O43405 whole entry, looked up): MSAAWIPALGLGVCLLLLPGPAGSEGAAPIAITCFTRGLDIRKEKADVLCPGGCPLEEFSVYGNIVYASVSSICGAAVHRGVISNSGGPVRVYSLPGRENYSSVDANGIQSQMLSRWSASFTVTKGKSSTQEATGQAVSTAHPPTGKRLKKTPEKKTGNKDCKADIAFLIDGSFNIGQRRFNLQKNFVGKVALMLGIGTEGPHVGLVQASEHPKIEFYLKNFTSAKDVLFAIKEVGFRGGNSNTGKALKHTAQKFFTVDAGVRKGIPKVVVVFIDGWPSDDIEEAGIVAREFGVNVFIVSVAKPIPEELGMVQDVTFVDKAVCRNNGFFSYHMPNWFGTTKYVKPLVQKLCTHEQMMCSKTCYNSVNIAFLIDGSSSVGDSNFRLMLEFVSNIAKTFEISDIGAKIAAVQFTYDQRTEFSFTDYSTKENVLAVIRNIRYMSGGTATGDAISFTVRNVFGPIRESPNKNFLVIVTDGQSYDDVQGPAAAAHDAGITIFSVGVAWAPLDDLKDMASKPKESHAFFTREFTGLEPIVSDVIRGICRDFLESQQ
inactive: [1] -0.051 | [2] -0.05 | [3] -0.033 | [4] -0.016 | [5] -0.052 | [6] 0.059 | [7] 0.154 | [8] -0.053 | [9] 0.052 | [10] -0.042 | [11] 0.076 | [12] -0.17 | [13] 0.2 | [14] -0.288 | [15] 0.179 | [16] -0.262 | [17] -0.069 | [18] -0.005 | [19] 0.07 | [20] -0.062

CHD3 isoform 3 (UniProt Q12873)
inactive: [1] -0.036 | [2] -0.128 | [3] 0.068 | [4] 0.079 | [5] 0.01 | [6] 0.237 | [7] 0.23 | [8] 0.14 | [9] 0.026 | [10] -0.193 | [11] 0.01 | [12] 0.004 | [13] -0.093 | [14] -0.274 | [15] -0.086 | [16] -0.172 | [17] -0.06 | [18] 0.063 | [19] -0.089 | [20] -0.058

C16orf58 (UniProt Q96GQ5)
Chain of UniProt Q96GQ5 (Q96GQ5 whole entry, looked up): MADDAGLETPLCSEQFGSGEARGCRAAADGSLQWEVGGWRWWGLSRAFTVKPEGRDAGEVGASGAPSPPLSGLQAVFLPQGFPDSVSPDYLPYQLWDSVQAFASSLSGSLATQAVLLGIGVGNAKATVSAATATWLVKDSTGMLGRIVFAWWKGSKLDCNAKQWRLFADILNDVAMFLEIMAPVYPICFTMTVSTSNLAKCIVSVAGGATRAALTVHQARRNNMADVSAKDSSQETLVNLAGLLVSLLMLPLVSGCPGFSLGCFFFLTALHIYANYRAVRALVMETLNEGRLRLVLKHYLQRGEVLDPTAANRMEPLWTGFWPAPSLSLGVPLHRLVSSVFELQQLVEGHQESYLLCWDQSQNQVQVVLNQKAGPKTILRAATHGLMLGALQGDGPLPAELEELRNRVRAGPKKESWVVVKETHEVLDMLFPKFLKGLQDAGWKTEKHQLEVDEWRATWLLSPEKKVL
inactive: [1] 0.011 | [2] -0.057 | [3] 0.126 | [4] 0 | [5] 0.044 | [6] -0.08 | [7] -0.028 | [8] -0.035 | [9] 0.006 | [11] -0.112 | [12] 0.052 | [13] -0.036 | [14] 0.029 | [15] -0.046 | [16] -0.01 | [17] 0.084 | [18] 0.012 | [19] 0.003 | [20] 0.021
active: [10] -0.309

CKB (UniProt P12277)
Chain of UniProt P12277 (P12277 whole entry, looked up): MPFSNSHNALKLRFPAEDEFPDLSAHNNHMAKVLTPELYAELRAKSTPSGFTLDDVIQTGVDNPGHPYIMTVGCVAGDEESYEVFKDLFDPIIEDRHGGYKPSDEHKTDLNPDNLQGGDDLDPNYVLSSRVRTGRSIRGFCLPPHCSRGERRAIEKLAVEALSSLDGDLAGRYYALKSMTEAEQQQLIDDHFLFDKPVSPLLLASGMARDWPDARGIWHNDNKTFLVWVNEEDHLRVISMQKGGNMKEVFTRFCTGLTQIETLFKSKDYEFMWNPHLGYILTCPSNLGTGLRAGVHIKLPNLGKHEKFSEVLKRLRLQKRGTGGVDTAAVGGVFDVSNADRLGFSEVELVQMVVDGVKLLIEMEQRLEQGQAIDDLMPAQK
inactive: [1] 0.059 | [2] -0.174 | [3] 0.077 | [4] 0.053 | [5] 0.031 | [6] -0.109 | [7] -0.058 | [8] 0.021 | [9] -0.009 | [10] -0.022 | [11] 0.02 | [12] 0.02 | [13] 0.051 | [14] 0.037 | [15] -0.142 | [16] -0.008 | [17] 0.081 | [18] 0.01 | [19] -0.057 | [20] 0.062

CDAN1 (UniProt Q8IWY9)
active: [15] -0.582
inactive: [1] 0.058 | [2] 0.024 | [3] 0.175 | [4] 0.066 | [5] 0.025 | [6] -0.054 | [7] -0.098 | [8] 0.008 | [9] 0.034 | [10] -0.02 | [11] -0.012 | [12] -0.014 | [13] 0.064 | [14] -0.195 | [16] -0.017 | [17] -0.023 | [18] 0.008 | [19] 0.011 | [20] 0.056

COMMD2 (UniProt Q86X83)
inactive: [1] -0.048 | [2] -0.13 | [3] 0.102 | [4] 0.037 | [5] 0.097 | [6] -0.029 | [7] 0.082 | [8] -0.018 | [9] -0.012 | [10] 0.014 | [11] 0.162 | [12] -0.066 | [13] -0.132 | [14] -0.069 | [15] -0.177 | [16] 0.097 | [17] -0.099 | [18] 0.057 | [19] 0.025 | [20] 0.101

CASP9 (UniProt P55211)
inactive: [1] 0.088 | [2] 0.002 | [3] 0.014 | [4] 0.014 | [5] 0.104 | [6] -0.152 | [7] 0.138 | [8] 0.064 | [9] 0.05 | [10] 0.037 | [12] 0.037 | [13] -0.013 | [14] -0.136 | [15] -0.075 | [16] 0 | [17] -0.276 | [18] -0.004 | [19] 0.003

CDC37L1 (UniProt Q7L3B6)
Chain of UniProt Q7L3B6 (Q7L3B6 whole entry, looked up): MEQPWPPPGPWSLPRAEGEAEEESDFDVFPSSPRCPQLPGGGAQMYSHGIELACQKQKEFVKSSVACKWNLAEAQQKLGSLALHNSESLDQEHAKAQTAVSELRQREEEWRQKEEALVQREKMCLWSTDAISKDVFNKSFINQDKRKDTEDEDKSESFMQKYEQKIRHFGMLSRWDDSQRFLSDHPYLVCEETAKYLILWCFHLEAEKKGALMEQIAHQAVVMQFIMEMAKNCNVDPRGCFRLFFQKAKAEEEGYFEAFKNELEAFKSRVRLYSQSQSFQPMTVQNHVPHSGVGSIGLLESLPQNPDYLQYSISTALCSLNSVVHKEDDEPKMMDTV
inactive: [1] 0.007 | [2] 0.036 | [3] 0.148 | [4] -0.013 | [5] -0.039 | [6] -0.091 | [7] -0.093 | [8] 0.117 | [9] -0.036 | [10] 0.005 | [11] -0.215 | [12] 0.027 | [13] -0.026 | [14] -0.167 | [15] -0.088 | [16] 0.022 | [17] 0.018 | [18] 0.121 | [19] 0.034 | [20] 0.172

C19orf53 (UniProt Q9UNZ5)
inactive: [1] -0.125 | [2] 0.092 | [3] -0.553 | [4] 0.404 | [5] -0.15 | [6] 0.316 | [7] 0.022 | [8] 0.03 | [9] 0.174 | [10] -0.13 | [11] 0.271 | [12] 0.034 | [13] 0.029 | [14] 0.139 | [15] 0.222 | [16] 0.023 | [17] -0.207 | [18] -0.083 | [19] 0.165 | [20] -0.13
